This is an account of results in PubChem BioAssay (NCATS).

Records with an inconclusive call do not appear. Activity calls are given as the source filed them. Unless noted, calls come from the whole dose curve; as a rule, active = well fitted curve in the direction sought with a large enough effect; inconclusive = small, poorly fitted or top-dose-only effect, or another doubt; inactive = no such curve, though single readings can be large; an effect the other way counts as inactive or inconclusive.

Experiment [1] is described as follows: P-glycoprotein substrates identified in KB-8-5-11 adenocarcinoma cell line, qHTS therapeutic library screen (AID 1346987). Note: nearly all actives have a fitted effect of over 65% in size. Note: potency is the fitted concentration of half-maximal effect. In a few lines: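 P-gp-mediated resistance screen: KB-8-5-11 cells treated 72 h with compounds in dose-response. CellTiter-Glo viability.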
A general note: In qHTS, concentration-response curves come from the screen itself.

Experiment [2] concerns Zika virus NS2B-NS3 protease (unlinked complex). Nature of the experiment: Primary screen GU Rhodamine qHTS for Zika virus inhibitors: Unlinked NS2B-NS3 protease assay (AID 1347159). Note: % is set by controls: 0 for no effect and ±100 for the full control effect; nearly all actives have a fitted effect of over 60% in size. In a few lines:
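Noncovalent NS2B hydrophilic domain/NS3 protease complex (25 nM final) in 10 mM Tris-HCl pH 8.0, 0.01% Tween 20, preincubated 15 min with compounds (up to 114 microM), then 1.5 microM Rhodamine110 substrate. Fluorescence change over 15 min fitted to 4-parameter Hill.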

The nature of experiment [3]: Primary qHTS for inhibitors of nuclear receptor binding SET domain protein 2 (NSD2) in an isogenic RCH-ACV NSD2 p.E1099K mutant (9B) (AID 1645876). Note: nearly all actives have a fitted effect of over 70% in size. Note: potency is the fitted concentration of half-maximal effect.
A short description of experiment [4]: Primary qHTS for inhibitors of nuclear receptor binding SET domain protein 2 (NSD2) in an RCH-ACV wild type WT cells (2C) (AID 1645877). Note: nearly all actives have a fitted effect of over 70% in size. Note: potency is the fitted concentration of half-maximal effect.
The target of experiment [5] is Catechol O-methyltransferase (Homo sapiens) (UniProt P21964). Nature of the experiment: Confirmatory Screen for Target Class Profiling of Small Molecule Inhibitors of Methyltransferases (AID 1745852). For activity change, negative = inhibition: % is set by controls: 0 for no effect and ±100 for the full control effect. The settings on record: MTase-Glo luminescence, SAH detection, recombinant enzyme; measured here: COMT max response; stronger effect = lower value.
Chain of Catechol O-methyltransferase (Homo sapiens) (P21964 whole entry, looked up): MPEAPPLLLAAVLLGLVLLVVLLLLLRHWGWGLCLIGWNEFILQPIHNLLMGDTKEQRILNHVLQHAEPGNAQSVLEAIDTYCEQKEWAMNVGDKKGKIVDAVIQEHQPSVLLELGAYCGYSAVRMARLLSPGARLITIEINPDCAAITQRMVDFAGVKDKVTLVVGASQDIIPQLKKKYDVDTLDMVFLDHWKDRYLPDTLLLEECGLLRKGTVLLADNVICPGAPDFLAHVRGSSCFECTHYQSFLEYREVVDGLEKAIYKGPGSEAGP
The target in experiment [6] is Guanidinoacetate N-methyltransferase (Homo sapiens) (UniProt Q14353). Described as above. The settings on record: activity change, negative = inhibition: at 57.3 µM (top of the series) unless noted.
Experiment [7] deals with Nicotinamide N-methyltransferase (Homo sapiens) (UniProt P40261). Described as above. The settings on record: MTase-Glo luminescence, SAH detection, recombinant enzyme; measured here: NNMT max response; stronger effect = lower value.
Chain of Nicotinamide N-methyltransferase (Homo sapiens) (P40261 whole entry, looked up): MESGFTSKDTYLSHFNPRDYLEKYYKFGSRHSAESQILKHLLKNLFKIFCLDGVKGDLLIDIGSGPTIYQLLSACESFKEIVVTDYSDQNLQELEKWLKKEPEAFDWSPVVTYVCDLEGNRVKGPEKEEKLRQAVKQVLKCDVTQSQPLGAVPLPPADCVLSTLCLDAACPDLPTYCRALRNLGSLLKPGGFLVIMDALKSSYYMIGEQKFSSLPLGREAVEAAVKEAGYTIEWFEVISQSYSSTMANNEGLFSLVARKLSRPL
In experiment [8] the target is Phenylethanolamine N-methyltransferase (Homo sapiens) (UniProt P11086). The description is as above. The settings on record: MTase-Glo luminescence, SAH detection, recombinant enzyme; measured here: PNMT max response; stronger effect = lower value.
Chain of Phenylethanolamine N-methyltransferase (Homo sapiens) (P11086 whole entry, looked up): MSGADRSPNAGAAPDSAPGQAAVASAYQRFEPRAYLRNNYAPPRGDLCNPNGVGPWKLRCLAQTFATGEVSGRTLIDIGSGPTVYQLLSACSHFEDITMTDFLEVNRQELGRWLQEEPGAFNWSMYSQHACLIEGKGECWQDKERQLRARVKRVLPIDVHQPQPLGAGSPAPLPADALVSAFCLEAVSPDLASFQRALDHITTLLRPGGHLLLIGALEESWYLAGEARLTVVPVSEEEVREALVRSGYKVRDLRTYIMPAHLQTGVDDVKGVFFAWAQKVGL
In experiment [9] the test system is CRL-7250. Nature of the experiment: Cytotoxic Profiling of Annotated Libraries Using Quantitative High-Throughput Screening (AID 1296008). For max response: % is set by controls: 0 for no effect and ±100 for the full control effect. Note: nearly all actives have a fitted effect of over 60% in size. Note: potency is the fitted concentration of half-maximal effect. The settings on record: Five cell lines viability, CellTiter-Glo ATP luminescence, 48-72 h; max response: stronger effect = lower value. The gist of the method:
(§1)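 Cells exposed to compounds for 48 or 72 hr at 37 degrees Celsius. Viability read as ATP-coupled luminescence with CellTiter-Glo after 10 min at room temperature.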

The subject of another experiment is HACAT. The experiment is described as follows: qHTS assay to identify novel small-molecules to repurpose for Merkel cell carcinoma treatment (AID 1296009). Note: nearly all actives have a fitted effect of over 60% in size. The settings on record: MCC and control cell lines, CellTiter-Glo viability, 72 h; at 44.8 µM (top of the series) unless noted. In a few lines: (§2)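 Cells were incubated with compound for 72 hr at 37 degree celsius before CellTiter-Glo addition. Luminescence was normalized with no-cell wells as full cytotoxicity and DMSO as baseline.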

The next experiment deals with HEK293. The experiment is described as follows: Cytotoxic Profiling of Annotated Libraries Using Quantitative High-Throughput Screening (AID 1296008). For max response: % is set by controls: 0 for no effect and ±100 for the full control effect. Note: nearly all actives have a fitted effect of over 60% in size. Note: potency is the fitted concentration of half-maximal effect. The settings on record: Five cell lines viability, CellTiter-Glo ATP luminescence, 48-72 h; max response: stronger effect = lower value. The gist of the method: as §1
On the technique in general: Cellular ATP, detected with luciferase, serves as a proxy for viable cell number.

In another experiment the test system is KB-3-1. Described as above. As to conditions: Five cell lines viability, CellTiter-Glo ATP luminescence, 48-72 h; max response: stronger effect = lower value. In a few lines: as §1
The subject of the next experiment is HeLa. The experiment is described as follows: Primary qHTS to identify gynecologic anti-cancer compounds using libraries of approved drugs and bioactive compounds (AID 1345084). Note: nearly all actives have a fitted effect of over 55% in size. Note: potency is the fitted concentration of half-maximal effect. As to conditions: Gynecologic cancer cell panel viability, ATPlite luminescence, 48 h; series mostly up to 57.5 µM. The gist of the method: (§3)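 In this quantitative HTS, cell killing is estimated from loss of ATP-dependent luciferase light. Cells see five compound concentrations over a 48 h exposure.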

For a further experiment, the system named is SKOV3. The description is as above. As to conditions: Gynecologic cancer cell panel viability, ATPlite luminescence, 48 h; series mostly up to 57.5 µM. The gist of the method:
as §3

The test system of the next experiment is NIH3T3. The experiment is described as follows: qHTS assay to identify novel small-molecules to repurpose for Merkel cell carcinoma treatment (AID 1296009). Note: nearly all actives have a fitted effect of over 60% in size. The settings on record: MCC and control cell lines, CellTiter-Glo viability, 72 h; at 44.8 µM (top of the series) unless noted. In a few lines:
as §2

Experiment [10] addresses Cytochrome P450 2D6 (Homo sapiens) (UniProt P10635). The experiment is described as follows: Cytochrome P450 family 2 subfamily D member 6 (CYP2D6) small molecule antagonists: luciferase biochemical (cell-free) qHTS assay (AID 1645840; active = well fitted curve in the direction sought with a large enough effect in the repeat runs; an effect the other way counts as inactive or inconclusive; note: nearly all actives have a fitted effect of over 55% in size; note: potency is the fitted concentration of half-maximal effect). The gist of the method: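 P450-Glo luminescent screen: recombinant CYP2D6 enzyme–proluciferin substrate mix preincubated with compound 10 min at room temperature, then NADPH regeneration added for 1 h at room temperature. Detection reagent added for 20 min; luciferin light read as relative luminescence units.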

The target in experiment [11] is Cytochrome P450 2C9 (Homo sapiens) (UniProt P11712). The experiment is described as follows: Cytochrome P450 family 2 subfamily C member 9 (CYP2C9) small molecule antagonists: luciferase biochemical (cell-free) qHTS assay (AID 1645842; active = well fitted curve in the direction sought with a large enough effect in the repeat runs; an effect the other way counts as inactive or inconclusive; note: nearly all actives have a fitted effect of over 55% in size; note: potency is the fitted concentration of half-maximal effect; for activity change, negative = inhibition: % is set by controls: 0 for no effect and ±100 for the full control effect). The gist of the method: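 Luminescence, after 20 min with luciferin detection reagent, reflected CYP2C9 turnover during a 1 h NADPH-driven reaction at 37C. Enzyme-substrate mix contained 0.4% bovine serum albumin and was preincubated with compound 10 min at room temperature.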
Chain of Cytochrome P450 2C9 (Homo sapiens) (P11712 whole entry, looked up): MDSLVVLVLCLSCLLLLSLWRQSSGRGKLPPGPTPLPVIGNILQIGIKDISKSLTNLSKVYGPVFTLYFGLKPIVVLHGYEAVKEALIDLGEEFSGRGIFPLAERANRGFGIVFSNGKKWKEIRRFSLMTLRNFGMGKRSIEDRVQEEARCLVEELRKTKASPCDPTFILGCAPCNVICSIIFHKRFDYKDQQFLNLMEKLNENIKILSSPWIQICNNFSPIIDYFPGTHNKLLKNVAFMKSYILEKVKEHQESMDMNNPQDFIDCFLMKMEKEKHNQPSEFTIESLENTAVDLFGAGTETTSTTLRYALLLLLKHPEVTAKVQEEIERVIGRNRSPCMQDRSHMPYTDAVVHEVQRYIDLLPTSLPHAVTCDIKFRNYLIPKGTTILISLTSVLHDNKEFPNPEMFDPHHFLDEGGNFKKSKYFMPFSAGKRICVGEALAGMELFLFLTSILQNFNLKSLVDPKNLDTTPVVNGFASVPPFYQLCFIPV

Experiment [12] relates to CRL-7250. The experiment is described as follows: qHTS assay to identify novel small-molecules to repurpose for Merkel cell carcinoma treatment (AID 1296009). Note: nearly all actives have a fitted effect of over 60% in size. As to conditions: MCC and control cell lines, CellTiter-Glo viability, 72 h; series mostly up to 92 µM. The gist of the method:
as §2

A short description of experiment [13]: qHTS drug screen for cell cycle checkpoint inhibitors in PARPi-resistant BRCA-mutant ovarian cancer cell lines. (AID 1963452; calls by dose curve). As to conditions: PEO1/OlaR viability, CellTiter-Glo luminescence, 96 h, stronger effect = lower value. The gist of the method: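 PEO1, PEO4 and PEO1/OlaR ovarian cancer cells, 600 per well, exposed 96 h at 37C to a dilution series. Viability read by CellTiter-Glo luminescence, normalized to DMSO and empty wells; activity summarized as Z-AUC.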

Chain of Cytochrome P450 2D6 (Homo sapiens) (P10635 whole entry, looked up): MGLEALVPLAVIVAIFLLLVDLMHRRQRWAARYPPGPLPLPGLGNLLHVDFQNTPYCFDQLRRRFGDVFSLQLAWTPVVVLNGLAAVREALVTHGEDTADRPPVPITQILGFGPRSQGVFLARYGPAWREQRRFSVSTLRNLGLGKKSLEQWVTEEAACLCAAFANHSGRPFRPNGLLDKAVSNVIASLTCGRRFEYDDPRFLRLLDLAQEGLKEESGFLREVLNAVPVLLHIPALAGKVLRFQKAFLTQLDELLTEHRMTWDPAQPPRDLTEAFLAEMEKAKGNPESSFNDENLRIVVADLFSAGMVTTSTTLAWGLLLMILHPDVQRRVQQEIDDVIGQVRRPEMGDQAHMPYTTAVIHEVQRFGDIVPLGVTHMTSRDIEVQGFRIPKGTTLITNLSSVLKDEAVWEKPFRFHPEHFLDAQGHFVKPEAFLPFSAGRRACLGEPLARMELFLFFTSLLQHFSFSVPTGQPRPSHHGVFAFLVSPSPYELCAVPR

On to `Clc1ccc([C@]23CNC[C@H]2C3)cc1Cl`, for which the Potency result in [1], in experiment [2], in experiment [3] and in experiment [4] was “inactive” in each case. In addition, the results for the activity in experiment [5], in [7] and in [8] were -0.0723%, -7.01% and -90.8%, respectively. In experiment [6], the activity change, negative = inhibition was found to be 2.99%. Also, in the experiment on CRL-7250 [9], the max response is -9.42% (inactive). In the experiment with HACAT, the outcome was “inactive”.

As for `C[C@@H]1O[C@@H](O[C@H]2CC[C@@]3(C)C(CC[C@@H]4C3CC[C@]3(C)[C@@H](C5=CC(=O)OC5)CC[C@]43O)C2)[C@H](O)[C@H](O)[C@H]1O` (some centres undefined), the Potency in [1] was 0.709 µM (active); in [3] it was 0.2 µM (active); in experiment [4] it was 0.632 µM (active); with HEK293, 0.632 µM (active); in the experiment with KB-3-1, 0.796 µM (active); with HeLa it was 2 µM (active). Moreover, the Potency with SKOV3 was 2 µM (active). For the same compound, the Potency result in experiment [2] was “inactive”.

`CO[C@@H]1[C@@H](O)[C@@H](O[C@H]2CC[C@]3(C=O)C4CC[C@]5(C)[C@@H](C6=CC(=O)OC6)CC[C@]5(O)[C@@H]4CC[C@H]3C2)O[C@@H](C)[C@H]1O[C@@H]1O[C@H](CO[C@@H]2O[C@H](CO)[C@@H](O)[C@H](O)[C@H]2O)[C@@H](O)[C@H](O)[C@H]1O` (some centres undefined): the Potency in [1] is 3.48 µM (active); in experiment [3], 2.75 µM (active); in [4], 3.46 µM (active); with CRL-7250 [9], 2.19 µM (active). In experiment [2], the Potency entry was “inactive”. For the same compound, the outcome with NIH3T3 was “inactive [at 9.27 µM]”.

With `C/C=C(\C)C(=O)O[C@H]1CC2C(=C1C)[C@H]1OC(=O)[C@](C)(O)[C@]1(O)[C@H](OC(=O)CCC)C[C@@]2(C)OC(C)=O` (some centres undefined), the Potency entry (in [1]; in experiment [2]; in the experiment with SKOV3) was “inactive” each time. Also, the Potency in experiment [3] was 1 µM (active); in [4] it was 0.709 µM (active); in the experiment on CRL-7250 [9], 2.24 µM (active).

On to `CCOC(=O)Nc1ccc(NCc2c(C)cc(C)cc2C)cc1N`, for which the results for the Potency in experiment [10], in experiment [3] and in [4] were 2.13 µM (active), 18.3 µM (active) and 9.16 µM (active), respectively. In addition, the Potency result (in [11]; in the experiment with CRL-7250 [12]; in the experiment with HeLa; in the experiment with SKOV3) was “inactive” in each case. The outcome with CRL-7250 [9] is “inactive”.

`CC(O)(c1ccccc1)C(Cc1ccc(Cl)cc1)n1cncn1` (centres undefined): the Potency result (in [1]; in experiment [2]; with HeLa; with SKOV3) was “inactive” throughout. Besides, the Potency in experiment [11] was 0.952 µM (active). Moreover, the max response with CRL-7250 [9] was 0.336% (inactive). The outcome in the experiment on HACAT was “inactive”.

Turning to `CC(=O)NCCCOc1ccc(C(=O)N2CCC(N3C(=O)CCc4ccccc43)CC2)cc1`, the Potency entry (in [1]; in experiment [2]; in experiment [10]; in [11]; in the experiment on HeLa; with SKOV3) was “inactive” each time. In addition, the max response in the experiment on CRL-7250 [9] was 0.176% (inactive).

Take `Cc1ncc(OC[C@@]2(c3cccc(F)c3)C[C@H]2C(=O)Nc2ccc(F)cn2)c(C)n1`: the Potency result in [3] is “inactive”. Also, the figures for the Z-AUC in experiment [13], in experiment [13] (measured here: PEO1 parental Z-AUC) and in [13] (measured here: PEO4 Z-AUC) were -0.208 (inactive), -0.55 and 0.108, respectively. The max response in the experiment with HEK293 is 4.45% (inactive). For the same compound, the outcome in the experiment on HACAT and in the experiment on NIH3T3 was “inactive” in each case.
